Hit rate of the full screen: of about 5,500 compounds, about 2,000 (36%) were called active. Roughly 18% stayed inconclusive and do not appear here. Rule as the data show it: active = normalized growth mostly below about 0.91 (no sharp cut-off); inconclusive = no clear call, values can overlap the other calls; inactive = mostly above about 0.92. Some of the results follow.
Assay: chemical genetic growth profiling, strain panel (AID 1159580);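 also: tested at 20 µM; growth read once vehicle control cultures reached saturation at 30 °C; 1 = growth at the plate median or of vehicle wells; lower values mean less growth of the strain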
Settings: growth OD
[1] = S. cerevisiae deletion strains, locus YDL101C, strain DUN1, stronger effect = lower value
[2] = S. cerevisiae deletion strains, locus YHR030C, strain SLT2, stronger effect = lower value

Measured: normalized growth

CCOC(=O)C(O)(c1ccc(N)c(C)c1)C(F)(F)F (centres undefined)
inactive: S. cerevisiae deletion strains, locus YAL013W, strain DEP1, stronger effect = lower value 0.995 | S. cerevisiae deletion strains, locus YBR229C, strain ROT2, stronger effect = lower value 1 | [1] 0.996 | S. cerevisiae deletion strains, locus YDR150W, strain NUM1, stronger effect = lower value 0.928 | S. cerevisiae deletion strains, locus YEL061C, strain CIN8, stronger effect = lower value 0.988 | S. cerevisiae deletion strains, locus YGR078C, strain PAC10, stronger effect = lower value 0.992 | [2] 0.953 | S. cerevisiae deletion strains, locus YHR087W, strain rtc3, stronger effect = lower value 1.02 | S. cerevisiae deletion strains, locus YJL187C, strain SWE1, stronger effect = lower value 1 | S. cerevisiae deletion strains, locus YJR043C, strain POL32, stronger effect = lower value 0.925 | S. cerevisiae deletion strains, locus YJR075W, strain HOC1, stronger effect = lower value 0.991 | S. cerevisiae deletion strains, locus YLR039C, strain RIC1, stronger effect = lower value 0.988 | S. cerevisiae deletion strains, locus YLR058C, strain SHM2 (second series), stronger effect = lower value 1.01 | S. cerevisiae deletion strains, locus YLR085C, strain ARP6, stronger effect = lower value 0.996 | S. cerevisiae deletion strains, locus YLR262C, strain YPT6, stronger effect = lower value 1.02 | S. cerevisiae deletion strains, locus YML094W, strain GIM5, stronger effect = lower value 0.991 | S. cerevisiae deletion strains, locus YMR219W, strain ESC1, stronger effect = lower value 0.982 | S. cerevisiae deletion strains, locus YMR263W, strain SAP30, stronger effect = lower value 0.999 | S. cerevisiae deletion strains, locus YMR307W, strain GAS1, stronger effect = lower value 0.946 | S. cerevisiae deletion strains, locus YNL128W, strain TEP1, stronger effect = lower value 1.01 | S. cerevisiae deletion strains, locus YNL153C, strain GIM3, stronger effect = lower value 0.993 | S. cerevisiae deletion strains, locus YNL298W, strain CLA4 (second series), stronger effect = lower value 1 | S. cerevisiae deletion strains, locus YNL322C, strain KRE1, stronger effect = lower value 1 | S. cerevisiae deletion strains, locus YNR030W, strain Alg12, stronger effect = lower value 1.01 | S. cerevisiae deletion strains, locus YPL055C, strain LGE1, stronger effect = lower value 0.935 | S. cerevisiae deletion strains, locus YPL241C, strain CIN2, stronger effect = lower value 0.996 | S. cerevisiae deletion strains, locus YPR135W, strain CTF4, stronger effect = lower value 0.982 | S. cerevisiae strains, strain wild type, stronger effect = lower value 0.981

O=C(Nc1cc(C(F)(F)F)cc(C(F)(F)F)c1)C(Cl)(Cl)Cl
active: [2] 0.829 | S. cerevisiae deletion strains, locus YLR113W, strain HOG1, stronger effect = lower value 0.853 | S. cerevisiae deletion strains, locus YPL256C, strain CLN2, stronger effect = lower value 0.77
inactive: S. cerevisiae deletion strains, locus YAR019C, strain CDC15, stronger effect = lower value 0.964 | S. cerevisiae deletion strains, locus YBL105C, strain PKC1, stronger effect = lower value 0.958 | S. cerevisiae deletion strains, locus YBR135W, strain CKS1, stronger effect = lower value 0.962 | S. cerevisiae deletion strains, locus YBR136W, strain MEC1, stronger effect = lower value 0.965 | S. cerevisiae deletion strains, locus YBR160W, strain CDC28, stronger effect = lower value 0.969 | S. cerevisiae deletion strains, locus YDL017W, strain CDC7, stronger effect = lower value 0.959 | S. cerevisiae deletion strains, locus YDL028C, strain MPS1, stronger effect = lower value 0.966 | [1] 0.97 | S. cerevisiae deletion strains, locus YDL108W, strain KIN28, stronger effect = lower value 0.957 | S. cerevisiae deletion strains, locus YDL132W, strain cdc53, stronger effect = lower value 0.955 | S. cerevisiae deletion strains, locus YDL214C, strain PRR2, stronger effect = lower value 0.919 | S. cerevisiae deletion strains, locus YDR052C, strain DBF4, stronger effect = lower value 0.964 | S. cerevisiae deletion strains, locus YDR054C, strain cdc34, stronger effect = lower value 0.948 | S. cerevisiae deletion strains, locus YDR226W, strain ADK1, stronger effect = lower value 0.959 | S. cerevisiae deletion strains, locus YDR477W, strain SNF1, stronger effect = lower value 0.921 | S. cerevisiae deletion strains, locus YER123W, strain YCK3, stronger effect = lower value 0.878 | S. cerevisiae deletion strains, locus YER133W, strain GLC7, stronger effect = lower value 0.918 | S. cerevisiae deletion strains, locus YFL009W, strain cdc4, stronger effect = lower value 0.951 | S. cerevisiae deletion strains, locus YFL029C, strain CAK1, stronger effect = lower value 0.962 | S. cerevisiae deletion strains, locus YFR003C, strain YPI1, stronger effect = lower value 0.955 | S. cerevisiae deletion strains, locus YFR019W, strain FAB1, stronger effect = lower value 0.957 | S. cerevisiae deletion strains, locus YFR028C, strain CDC14, stronger effect = lower value 0.962 | S. cerevisiae deletion strains, locus YGR040W, strain KSS1, stronger effect = lower value 0.929 | S. cerevisiae deletion strains, locus YGR052W, strain FMP48, stronger effect = lower value 0.911 | S. cerevisiae deletion strains, locus YGR092W, strain DBF2, stronger effect = lower value 0.879 | S. cerevisiae deletion strains, locus YHR079C, strain IRE1, stronger effect = lower value 0.843 | S. cerevisiae deletion strains, locus YHR082C, strain KSP1, stronger effect = lower value 0.932 | S. cerevisiae deletion strains, locus YHR205W, strain SCH9, stronger effect = lower value 0.815 | S. cerevisiae deletion strains, locus YIL147C, strain SLN1, stronger effect = lower value 0.96 | S. cerevisiae deletion strains, locus YJL095W, strain BCK1, stronger effect = lower value 0.828 | S. cerevisiae deletion strains, locus YJL128C, strain PBS2, stronger effect = lower value 0.883 | S. cerevisiae deletion strains, locus YJL157C, strain FAR1, stronger effect = lower value 0.932 | S. cerevisiae deletion strains, locus YJR016C, strain ILV3, stronger effect = lower value 0.956 | S. cerevisiae deletion strains, locus YJR066W, strain TOR1 (second series), stronger effect = lower value 0.947 | S. cerevisiae deletion strains, locus YJR066W, strain TOR1, stronger effect = lower value 0.955 | S. cerevisiae deletion strains, locus YKL048C, strain ELM1, stronger effect = lower value 0.931 | S. cerevisiae deletion strains, locus YKL067W, strain YNK1, stronger effect = lower value 0.932 | S. cerevisiae deletion strains, locus YKL101W, strain HSL1, stronger effect = lower value 0.918 | S. cerevisiae deletion strains, locus YKL193C, strain SDS22, stronger effect = lower value 0.95 | S. cerevisiae deletion strains, locus YKL203C, strain TOR2, stronger effect = lower value 0.969 | S. cerevisiae deletion strains, locus YLR133W, strain CKI1, stronger effect = lower value 0.934 | S. cerevisiae deletion strains, locus YLR403W, strain SFP1, stronger effect = lower value 0.916 | S. cerevisiae deletion strains, locus YML070W, strain DAK1, stronger effect = lower value 0.891 | S. cerevisiae deletion strains, locus YMR001C, strain CDC5, stronger effect = lower value 0.963 | S. cerevisiae deletion strains, locus YMR205C, strain PFK2 (second series), stronger effect = lower value 0.926 | S. cerevisiae deletion strains, locus YMR277W, strain FCP1, stronger effect = lower value 0.956 | S. cerevisiae deletion strains, locus YNL006W, strain LST8, stronger effect = lower value 0.974 | S. cerevisiae deletion strains, locus YNL020C, strain ARK1, stronger effect = lower value 0.92 | S. cerevisiae deletion strains, locus YNL161W, strain CBK1, stronger effect = lower value 0.957 | S. cerevisiae deletion strains, locus YNL183C, strain NPR1, stronger effect = lower value 0.913 | S. cerevisiae deletion strains, locus YNL207W, strain RIO2, stronger effect = lower value 0.955 | S. cerevisiae deletion strains, locus YNL222W, strain SSU72, stronger effect = lower value 0.967 | S. cerevisiae deletion strains, locus YNL307C, strain MCK1 (second series), stronger effect = lower value 0.869 | S. cerevisiae deletion strains, locus YOL078W, strain AVO1, stronger effect = lower value 0.961 | S. cerevisiae deletion strains, locus YOL136C, strain PFK27, stronger effect = lower value 0.89 | S. cerevisiae deletion strains, locus YOR061W, strain CKA2, stronger effect = lower value 0.96 | S. cerevisiae deletion strains, locus YOR119C, strain RIO1, stronger effect = lower value 1 | S. cerevisiae deletion strains, locus YOR231W, strain MKK1, stronger effect = lower value 0.896 | S. cerevisiae deletion strains, locus YOR329C, strain SCD5, stronger effect = lower value 0.959 | S. cerevisiae deletion strains, locus YPL031C, strain PHO85, stronger effect = lower value 0.904 | S. cerevisiae deletion strains, locus YPL153C, strain RAD53, stronger effect = lower value 0.889 | S. cerevisiae deletion strains, locus YPL204W, strain HRR25, stronger effect = lower value 0.879 | S. cerevisiae deletion strains, locus YPL209C, strain IPL1, stronger effect = lower value 0.964 | S. cerevisiae deletion strains, locus YPR025C, strain CCL1, stronger effect = lower value 0.969 | S. cerevisiae deletion strains, locus YPR106W, strain ISR1, stronger effect = lower value 0.958 | S. cerevisiae deletion strains, locus YPR111W, strain DBF20, stronger effect = lower value 0.941 | S. cerevisiae deletion strains, strain NNK1, stronger effect = lower value 0.96 | S. cerevisiae deletion strains, strain TSCII, stronger effect = lower value 0.957

From PubChem BioAssay AID1159580 (chemical genetic matrix, 2015)
